Assay outcomes: PubChem, National Center for Advancing Translational Sciences (NCATS)
GLP-1R inv ag – acts as inverse agonist at human GLP-1 receptor | Potency, µM (top dose mostly 38.3 µM), for inactives: top-dose activity change, negative = inhibition, actives largely listed as inhibitors | AID 624417 | 410,000 tested, 1.6% active | HEK293 GLP-1R CRE-luciferase, luminescence, 24 h; GLP-1R form is constitutively active; further: on the % scale 0 is the no-effect control and ±100 the full control effect; nearly all actives have a fitted effect of over 55% in size
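HEK293 cells stably co-expressing a cAMP-responsive luciferase reporter and constitutively active GLP-1R were seeded, incubated 12 h, then exposed to compounds for 24 h at 37 C. Luminescence was read 12 min after detection reagent; inverse agonists lower signal.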
Tb PFK block – inhibitors of T. brucei phosphofructokinase; O15648; T. brucei PFK, ADP-Glo luminescence; Potency, µM (series often up to 57.5 µM), for inactives: at the highest dose activity, negative = inhibition, usual class: inhibitors; 330,000 tested, 0.17% active;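 further: 0% = uninhibited 1x PFK enzyme wells and -100% = no-enzyme wells; nearly all actives have a fitted effect of over 60% in size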
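ADP-Glo luminescence quantified ADP after 45 min at room temperature, with 1.25 nM T. brucei PFK, 0.1 mM ATP and 0.5 mM fructose-6-phosphate in pH 8.0 TEA buffer. qHTS titrations up to 57 µM; curves classified by quality.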
HEK293 tox – cytotoxic in the GLP-1 receptor inverse agonist counter-screen | Potency, µM (series often up to 38.3 µM), inactives show top-dose activity change, negative = inhibition, most hits filed as inhibitors | 410,000 tested, 0.13% active | HEK293 cAMP-luciferase reporter cells, luminescence, 24 h;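 further: loss of luciferase light is scored as toxicity; on the % scale 0 is the no-effect control and ±100 the full control effect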
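Here, cytotoxicity is scored as loss of luminescence. The MLSMR collection was tested on cells seeded in medium containing 10% Nu serum, with a 24 hr compound exposure preceded by 12 hours of culture.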
Pin1 inh – human Pin1 inhibition; Potency, µM (top dose mostly 115 µM), for inactives: at the top dose activity, negative = inhibition, most hits filed as inhibitors; AID 504891; 390,000 tested, 0.009% active; Pin1 FP peptide displacement, HiFluor488, 10 min; active means well fitted inhibition curve with a large enough effect in the polarisation, with a control signal flat, not every such curve was filed as active; inconclusive means small, poorly fitted or top-dose-only effect, or effect the other way, or a change in a side signal; inactive means no such curve, though single readings can be large or run the other way; the % refers to the polarisation; further: on the % scale 0 is the no-effect control and ±100 the full control effect
Target sequence (Q13526 whole entry, looked up): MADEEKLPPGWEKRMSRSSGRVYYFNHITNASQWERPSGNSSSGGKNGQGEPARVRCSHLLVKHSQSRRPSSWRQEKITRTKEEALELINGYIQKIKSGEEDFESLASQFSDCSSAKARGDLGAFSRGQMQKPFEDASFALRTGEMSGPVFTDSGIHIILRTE
GLP-1R agonist – GLP-1 receptor (human) agonism | P43220 | HEK293 GLP-1R CRE-luciferase, luminescence, 4-6 h; cells express a hypersensitive GLP-1R form | Potency, µM (top dose mostly 45.6 µM), for the others: at the top dose activation, hits mostly activators | 380,000 tested, 0.007% active | AID 624172; further: % of control where 0% means no effect
PGK inhibitor – blocks T. brucei phosphoglycerate kinase; PGK/GAPDH coupled, Kinase-Glo luminescence, 60 min; Potency, µM (series often up to 57.5 µM), without a hit: at the top dose activity change, negative = inhibition, actives largely listed as inhibitors; 380,000 tested, 0.043% active; AID 602233; further: on the % scale 0 is the no-effect control and ±100 the full control effect; nearly all actives have a fitted effect of over 60% in size
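Recombinant glycosomal PGK reaction used 1,3-bisphosphoglycerate generated in-well by GAPDH (100nM final) in 100mM TEA pH 7.6, 5mM MgCl2, 0.01% Tween-20. After 60 minutes at room temperature, ATP was read by Kinase-Glo Plus luminescence end-point.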
* marks the source's active call; other numbers are inactive results; i = inactive; u = inconclusive; x = not tested or not shown. In the library only some 1.8% were active in any assay of this set; here they are far more common. Unless noted, the call rests on the fitted dose curve; in most records, active means well fitted curve in the direction sought with a large enough effect; inconclusive means small, poorly fitted or top-dose-only effect, or another doubt; inactive means no such curve, though single readings can be large; an effect the other way counts as inactive or inconclusive. Potency means the concentration at half of the fitted maximal effect.

SMILES	GLP-1R inv ag	Tb PFK block	HEK293 tox	Pin1 inh	GLP-1R agonist	PGK inhibitor
CCCSc1nsc(NC(=O)CC)n1	-15%	0%	4%	-7%	4%	-6%
COc1ccc(-n2c(=O)c3c(c4cc(OC)ccc4n3C)n(Cc3cccc(OC)c3)c2=O)cc1	5%	x	8%	2%	0%	i
CCOc1ccc(C(=O)Cn2c(=O)n3nc(CCn4nc(C)cc4C)nc3c3cc(OC)c(OC)cc32)cc1	u	x	-14%	5%	x	4%
CCOc1ccc(NC(=O)NCC2CCN(c3ccc(OC)cc3)C2)cc1 (stereo not given)	-19%	4%	-7%	-2%	-9%	1%
CC(C)(C)NC(=O)NC(=O)CN1CCN(Cc2ccccc2)CC1	-14%	-4%	-5%	3%	-4%	-1%
CNc1ccccc1C(C)(C)c1cc(-c2cccc(Br)c2)no1	2.8µM*	-1%	-2%	45%	18%	0%
CN(C)CCNC(=O)c1ccc2nc(Cc3ccccc3)oc2c1	u	x	-2%	-7%	x	1%
CCN(CC)S(=O)(=O)c1ccc2c(c1)N(CC(=O)N1CCN(c3cccc(Cl)c3)CC1)C(=O)CO2	u	x	-10%	12%	x	2%
CCc1ccc(CN2CCC(Oc3ccc(C(=O)N4CCCCC4)cc3)CC2)cc1	u	-4%	u	2%	8%	4%
CC(NCC(O)COC1CCC(C(C)(C)C)CC1)c1ccccc1 (stereo not given)	10µM*	-3%	u	-1%	3%	x
COc1ccc(/C=C\c2onc(C)c2S(=O)(=O)N2CCC(C(=O)Nc3ccc(F)cc3F)CC2)cc1	4%	x	5%	6%	x	-14%
Cc1ccsc1/C=C(\CC(=O)O)c1nc2ccccc2o1	15%	7%	-12%	-16%	-1%	-4%
CCCCCC(=O)N1C[C@H](n2cc(COC(=O)c3ccccc3)nn2)[C@@H](O)C[C@@H]1c1ccc(C)cc1	10µM*	x	-14%	x	-4%	9%
COc1cc(Cl)c(CN2CCCC(CO)(Cc3cccc(Cl)c3)C2)cc1OC (stereo not given)	8.9µM*	-1%	-14%	u	5%	7%
CCOc1ccc(N(CC)S(=O)(=O)c2cc(Br)cc3c2N(C(C)=O)C(C)C3)cc1 (stereo not given)	1%	x	9%	11%	-2%	i
COc1ccccc1NC(=S)NCCSc1ccc(C)cc1	11µM*	-6%	u	-1%	1%	-3%
CCc1ccc(OCC(=O)Nc2ccc(S(=O)(=O)N3CCCC3)cc2)c(Br)c1	-2%	-2%	-28%	3%	-17%	0%
O=S(=O)(c1ccc(Cl)c(Cl)c1)c1snnc1-c1ccccc1	7.1µM*	-7%	u	0%	-5%	i
Cc1ccc(-c2ccc(/C=C3\SC(N4CCOCC4)=NC3=O)o2)cc1	4.5µM*	-16%	71%	u	5%	-8%
COc1ccc(CCNCC(=O)Nc2ccc(C)c(S(=O)(=O)N(C)C)c2)cc1OC	2%	-7%	-4%	1%	0%	-2%
Fc1ccc(CNc2ccc(N3CCN(Cc4ccccc4)CC3)cc2)cc1	4.5µM*	-9%	-15%	u	-2%	-1%
COc1ccc(Nc2ncc(C(=O)N3CCN(c4ccc(F)cc4)CC3)c3ccccc23)cc1	u	-9%	0%	9%	-4%	-2%
